Results taken from PubChem BioAssay AID1159580 (chemical genetic matrix, 2015).
“And” between values parts separate entries of the source, which are not always exact repeats. Identical values can stand only once. In all, about 5,500 compounds went through this assay and about 2,000 (36%) were called active. About 18% were inconclusive and are not listed. No stated cut-off is given here; in the data, active means normalized growth mostly below about 0.91 (no sharp cut-off); inconclusive means no clear call, values can overlap the other calls; inactive means mostly above about 0.92. The list shows a part of the results.

Test: chemical genetic growth profiling, strain panel (AID 1159580);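 further: tested at 20 µM; growth read once vehicle control cultures reached saturation at 30 °C; 1 = growth at the plate median or of vehicle wells; lower values mean less growth of the strain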
Conditions: S. cerevisiae deletion strains, growth OD

Measured: normalized growth

CCOC(=O)[C@H](CCc1ccccc1)N[C@@H](C)C(=O)N1Cc2ccccc2C[C@H]1C(=O)O
inactive: locus YAL021C, strain ccr4, active compounds read low 0.993 | locus YAL026C, strain drs2, active compounds read low 0.981 | locus YAL030W, strain snc1, active compounds read low 1 | locus YBL061C, strain skt5, active compounds read low 0.99 | locus YBR009C, strain hhf1, active compounds read low 1.02 | locus YBR021W, strain FUR4, active compounds read low 1.01 | locus YBR023C, strain chs3, active compounds read low 0.984 | locus YBR171W, strain sec66, active compounds read low 0.997 | locus YBR229C, strain ROT2, active compounds read low 1 | locus YBR231C, strain swc5, active compounds read low 1 | locus YBR279W, strain paf1, active compounds read low 0.98 | locus YCL011C, strain gbp2, active compounds read low 0.998 | locus YCL016C, strain dcc1, active compounds read low 0.963 | locus YCL029C, strain bik1, active compounds read low 1.01 | locus YCL061C, strain MRC1, active compounds read low 1.01 | locus YCL069W, strain vba3, active compounds read low 0.986 | locus YCR088W, strain abp1, active compounds read low 1 | locus YDL005C, strain med2, active compounds read low 1.01 | locus YDL035C, strain GPR1, active compounds read low 1.02 | locus YDL040C, strain nat1, active compounds read low 1 | locus YDL074C, strain BRE1, active compounds read low 0.996 | locus YDL101C, strain DUN1, active compounds read low 1.01 | locus YDL134C, strain PPH21, active compounds read low 1 | locus YDL185W, strain tfp1, active compounds read low 1.01 | locus YDL192W, strain arf1, active compounds read low 1.01 | locus YDR001C, strain nth1, active compounds read low 1 | locus YDR069C, strain doa4, active compounds read low 1 | locus YDR101C, strain arx1, active compounds read low 0.999 | locus YDR137W, strain rgp1, active compounds read low 0.983 | locus YDR159W, strain sac3, active compounds read low 0.964 | locus YDR162C, strain NBP2, active compounds read low 1.01 | locus YDR195W, strain ref2 0.965 | locus YDR297W, strain sur2, active compounds read low 1.01 | locus YDR318W, strain mcm21, active compounds read low 1.01 | locus YDR334W, strain swr1, active compounds read low 1.02 | locus YDR335W, strain msn5, active compounds read low 0.984 | locus YDR388W, active compounds read low 1.01 | locus YDR392W, strain spt3, active compounds read low 0.931 | locus YDR502C, strain sam2, active compounds read low 1.03 | locus YEL003W, strain gim4, active compounds read low 1.02 | locus YEL037C, strain rad23, active compounds read low 1.01 | locus YEL061C, strain CIN8 (second series), active compounds read low 1.03 | locus YEL061C, strain CIN8, active compounds read low 1.01 | locus YER015W, strain faa2, active compounds read low 1.01 | locus YER016W, strain bim1, active compounds read low 1.02 | locus YER110C, active compounds read low 1.01 | locus YER111C, strain swi4, active compounds read low 0.989 | locus YER155C, strain BEM2 (second series), active compounds read low 1.06 | locus YER155C, strain BEM2, active compounds read low 0.995 | locus YER167W, strain BCK2, active compounds read low 1.01 | locus YFR010W, strain ubp6, active compounds read low 0.998 | locus YGL078C, strain dbp3, active compounds read low 1.01 | locus YGL086W, strain mad1, active compounds read low 1 | locus YGL167C, strain pmr1, active compounds read low 1 | locus YGL173C, strain kem1, active compounds read low 0.993 | locus YGL227W, strain vid30, active compounds read low 0.986 | locus YGL240W, strain doc1, active compounds read low 1.02 | locus YGL248W, strain PDE1, active compounds read low 1 | locus YGL253W, strain hxk2, active compounds read low 0.926 | locus YGR078C, strain PAC10, active compounds read low 1 | locus YGR135W, strain pre9, active compounds read low 1.03 | locus YGR229C, strain SMI1, active compounds read low 1.02 | locus YGR252W, strain gcn5, active compounds read low 0.999 | locus YHR013C, strain ard1, active compounds read low 0.953 | locus YHR027C, strain rpn1, active compounds read low 1.01 | locus YHR030C, strain SLT2, active compounds read low 1.01 and 0.988 | locus YHR079C, strain IRE1 (second series), active compounds read low 1.01 | locus YHR079C, strain IRE1, active compounds read low 0.976 | locus YHR094C, strain hxt1, active compounds read low 1 | locus YHR129C, strain ARP1, active compounds read low 1 | locus YHR142W, strain chs7, active compounds read low 0.935 | locus YHR200W, strain rpn10, active compounds read low 1.01 | locus YIL066C, strain RNR3, active compounds read low 1.01 | locus YIL073C, strain SPO22, active compounds read low 1.08 | locus YIL125W, strain kgd1, active compounds read low 1 | locus YIR030C, strain dcg1, active compounds read low 1.01 | locus YJL092W, strain hpr5, active compounds read low 1.01 | locus YJL095W, strain BCK1 (second series), active compounds read low 1.01 | locus YJL095W, strain BCK1, active compounds read low 0.988 and 0.991 | locus YJL115W, strain asf1, active compounds read low 1.01 | locus YJL129C, strain trk1, active compounds read low 0.983 | locus YJL134W, strain LCB3, active compounds read low 1.01 | locus YJL154C, strain vps35, active compounds read low 1.02 | locus YJL164C, strain tpk1, active compounds read low 1 | locus YJL166W, strain qcr8, active compounds read low 1.03 | locus YJL168C, strain set2, active compounds read low 1.01 | locus YJL187C, strain SWE1 (second series), active compounds read low 1 | locus YJL187C, strain SWE1, active compounds read low 1.01
